Compounds with a hit are over-represented: about 5% of the library has one in this group of screens.
CRE-bla Fsk: modulators of forskolin-stimulated CRE signaling in CHO cells; CHO CRE-bla reporter (cAMP response element driving beta-lactamase), forskolin EC10, beta-lactamase ratio; Potency, µM (top dose mostly 38.2 µM), without a hit: at the highest dose activity change, negative = inhibition, most hits filed as activators; 71,000 tested, 2.5% active; AID 662; active = well fitted activation curve with a large enough effect in the signal ratio, with a control signal flat, not every such curve was filed as active; inconclusive = small, poorly fitted or top-dose-only effect, or effect the other way, or a change in a side signal; the % refers to the signal ratio; also: % of control where 0% means no effect
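CRE-bla CHO reporter cells treated with compound titration plus EC10 NKH 477 (water-soluble forskolin), incubated 3 h at 37 °C; CCF4 loading 2 h at room temperature, 460/530 nm emission ratio read, AC50 values derived for positive or negative modulators.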
TSHR ag: TSH receptor (human) agonism. P16473. AID 926. Potency, µM (titrated, usually from 57.1 µM), for the others: top-dose activation, usual class: activators. 73,000 tested, 0.48% active. HEK293-CNG-TSHR cells (CNG channel as cAMP sensor), membrane potential dye, cAMP; active = well fitted activation curve with a large enough effect in the main read-out, with a control signal flat, not every such curve was filed as active; inconclusive = small, poorly fitted or top-dose-only effect, or a change in a side signal; inactive = no such curve, though single readings can be large or run the other way; % of control where 0% means no effect;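 also: the control signal comes from parental cells without the receptor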
Target sequence (P16473 whole entry, looked up): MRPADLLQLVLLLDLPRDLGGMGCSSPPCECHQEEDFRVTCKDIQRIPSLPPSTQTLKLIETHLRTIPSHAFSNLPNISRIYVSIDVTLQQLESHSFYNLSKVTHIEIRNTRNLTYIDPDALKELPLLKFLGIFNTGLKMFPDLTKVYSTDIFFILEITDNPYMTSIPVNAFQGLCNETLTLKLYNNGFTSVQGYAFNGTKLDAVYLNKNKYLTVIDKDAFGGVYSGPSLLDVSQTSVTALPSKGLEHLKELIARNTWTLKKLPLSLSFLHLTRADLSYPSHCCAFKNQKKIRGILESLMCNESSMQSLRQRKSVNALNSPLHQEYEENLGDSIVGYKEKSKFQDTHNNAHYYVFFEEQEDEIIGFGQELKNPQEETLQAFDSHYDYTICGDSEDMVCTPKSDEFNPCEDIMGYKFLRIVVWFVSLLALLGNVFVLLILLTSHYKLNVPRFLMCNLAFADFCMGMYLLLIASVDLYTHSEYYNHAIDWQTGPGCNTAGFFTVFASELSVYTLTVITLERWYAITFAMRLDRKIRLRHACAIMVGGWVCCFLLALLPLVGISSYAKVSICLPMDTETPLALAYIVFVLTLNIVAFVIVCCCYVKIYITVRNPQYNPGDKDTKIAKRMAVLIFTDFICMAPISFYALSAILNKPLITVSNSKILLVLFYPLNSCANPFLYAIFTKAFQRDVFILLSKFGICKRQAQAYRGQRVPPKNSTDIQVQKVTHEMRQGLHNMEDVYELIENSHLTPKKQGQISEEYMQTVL
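HEK 293 cells stably expressing TSHR and a cAMP-gated CNG channel; parental CNG-only cells as counterscreen. Cells preloaded 60 min with membrane potential dye plus 100 uM RO 20-1724, then compound 30 min; fluorescence read at 590 nm.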
Caspase-7 inhib: blocks human caspase-7 allosterically or competitively | recombinant caspase-7, Ac-DEVD-AFC fluorescence rate | Potency, µM (series often up to 57.5 µM), without a hit: at the top dose activity change, negative = inhibition, actives largely listed as inhibitors | 75,000 tested, 0.02% active; active = well fitted inhibition curve with a large enough effect in the main read-out, with a control signal flat, not every such curve was filed as active; inconclusive = small, poorly fitted or top-dose-only effect, or a change in a side signal; also: % of control where 0% means no effect
Caspase-1 inhib: blocks human caspase-1 allosterically or competitively; Potency, µM (doses to about 57.5 µM), inactives show at the top dose activity change, negative = inhibition, usual class: inhibitors; Caspase-1 enzyme, Ac-WEHD-AFC fluorogenic rate; 75,000 tested, 0.03% active;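 also: plate controls were vehicle for no effect and no substrate for full effect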
USP2a inhib: USP2a (human) protease inhibition; USP2a enzymatic assay, qHTS inhibition; 60,000 tested, 0.1% active; AID 927; Potency, µM (highest dose often 38.3 µM), without a hit: at the top dose activity change, negative = inhibition, actives largely listed as inhibitors; also: nearly all actives have a fitted effect of over 60% in size
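Coupled readout: USP2-cleaved Ub-PLA2 (20nM final) turns over NBD C6-HPC (20uM final), Ex 460nm/Em 535nm after 2.5 h, time-zero read flagging artifacts. Enzyme (20nM final, pH 8.0 Tris) given 30 min RT with compound first; NEM defines full inhibition.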
HEK293 cAMP cs: parental HEK293 cAMP activation (counter-screen). parental HEK293 CNG cAMP sensor, membrane potential fluorescence. 73,000 tested, 2.5% active. Potency, µM (doses to about 57.1 µM), inactives show at the highest dose activation, most hits filed as activators; also: % of control where 0% means no effect; nearly all actives have a fitted effect of over 55% in size
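Parental HEK 293 cells stably expressing a modified CNG channel (no TSHR) report cAMP rise as membrane depolarization. Membrane potential dye with 100 uM RO 20-1724 was loaded for 60 min at room temperature, then compound added for 30 min; fluorescence read at 590 nm.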
* marks the source's active call; other numbers are inactive results; ? = inconclusive; nt = no result shown; [ ] = dose if it differs, or a comment. Unless noted, calls follow the shape of the dose curve; as a rule, active = well fitted curve in the direction sought with a large enough effect; inconclusive = small, poorly fitted or top-dose-only effect, or another doubt; inactive = no such curve, though single readings can be large; an effect the other way counts as inactive or inconclusive. Potency is read from the fitted curve at half-maximal effect.

SMILES | CRE-bla Fsk | TSHR ag | Caspase-7 inhib | Caspase-1 inhib | USP2a inhib | HEK293 cAMP cs
O=C(O)CCC/C=C\C[C@H]1[C@@H](/C=C\[C@@H](O)C2Cc3ccccc3C2)[C@H](F)C[C@H]1O | -4.3% | 6.5% | nt | nt | nt | -6.4%
CCN1CCN(C(=O)c2cc3c(-c4ccc(Cl)cc4)nn(C)c3s2)CC1 | ? | 24.5% | -1.1% | -1.6% | nt | 15.7%
CC1(C)Cc2cccc(OCC(=O)Nc3ccccc3N3CCOCC3)c2O1 | ? | ? | -1.2% | -0.7% | 1.9% | 20µM*
CCNc1ncc2nc(C)c(=O)n(Cc3cccs3)c2n1 | 10µM* | ? | -17.7% | -15.7% | 0.5% | ?
COCCN(C(=O)Cn1nnc2ccccc21)C(C(=O)NC1CCCC1)c1cc(OC)ccc1OC (stereo unspecified) | -3.3% | ? | -8.3% | -2.0% | 7.8% | 25.1µM*
COc1cccc(/C=N/NC(=O)c2cc(-c3ccc(C)cc3)n[nH]2)c1O | nt | 23.9% | -9.1% | -2.9% | nt | 13.7%
CCOC(=O)C(C)Sc1nnc(-c2ccccc2O)n1-c1ccc(C)cc1 (stereo unspecified) | -0.6% | ? | -2.7% | 0.3% | 5.8% | 20µM*
O=C(Nc1ccc(F)cc1)c1ccc(S(=O)(=O)NCC2CCCO2)cc1 (stereo unspecified) | 5.4% | ? | -1.3% | 2.0% | 10.4% | 3.16µM*
CCN=C(N)CSS(=O)(=O)O | 0.5%[7.6 µM] | -1.0%[11.4 µM] | 1.0%[11.5 µM] | -1.5%[11.5 µM] | nt | 6.7%[11.4 µM]
Cc1nc2ccccc2c2oc(C(=O)N3CCc4ccccc43)cc12 | 0.398µM* | 8.3% | -0.7% | -0.9% | nt | 10.2%
[N-]=[N+]=NC[C@@H]1O[C@@H](n2cnc3c(N)ncnc32)[C@@H]2O[C@@H]21 | 8.8%[7.6 µM] | -2.2%[11.4 µM] | 2.9%[11.5 µM] | -2.1%[11.5 µM] | nt | 13.6%[11.4 µM]
Cc1nc(SCC(=O)N2CCN(C(=O)c3ccco3)CC2)c2c(C)c(C)sc2n1 | 2µM* | ? | -0.2% | -0.3% | nt | ?
O=C(/C=C(\O)c1ccccc1)c1ccccc1O | nt | nt | -3.4% | -0.7% | 2.2% | nt
CSc1nc(NC(C)(C)C)nc(N2CCOCC2)n1 | 12.6µM* | 15.0% | 0.7% | -0.1% | -8.2% | 1.2%
N[C@@]1(C(=O)O)CCC[C@@H]1C(=O)O | 3.1%[7.6 µM] | 3.7%[11.4 µM] | 1.4%[11.5 µM] | -1.2%[11.5 µM] | nt | -2.3%[11.4 µM]
O=C(c1ccccc1OCc1ccccc1Br)N1CCN(c2ncccn2)CC1 | 0.3% | ? | -4.7% | -2.7% | 6.8% | 15.8µM*
C/C=C\C[C@H](C)[C@H](O)[C@H]1C(=O)N[C@@H](CC)C(=O)N(C)CC(=O)N(C)[C@@H](CC(C)C)C(=O)N[C@@H](C(C)C)C(=O)N(C)[C@@H](CC(C)C)C(=O)N[C@@H](C)C(=O)N[C@@H](C)C(=O)N(C)[C@@H](CC(C)C)C(=O)N(C)[C@@H](CC(C)C)C(=O)N(C)[C@@H](C(C)C)C(=O)N1C | -9.5%[17.1 µM] | -10.9%[25.6 µM] | -1.7%[25.7 µM] | -4.3%[25.7 µM] | nt | 1.4%[25.6 µM]
Cc1ccc2c(c1)N(CC(=O)N1CCN(c3nc4ccccc4s3)CC1)C(=O)C(C)O2 (stereo unspecified) | 0.5% | ? | 1.9% | -3.7% | nt | 6.31µM*
COc1ccc(-c2csc(N(CC3CCCO3)C(=O)c3ccco3)n2)cc1 (stereo unspecified) | ? | ? | -2.2% | -2.9% | ? | 20µM*
COc1ccc(O)c(/C=c2/sc3nc4cc(C)c(C)cc4n3c2=O)c1 | ? | ? | -16.7% | ? | 44.9% | 31.6µM*
O=C(Nc1cnccn1)c1cccc(C(F)(F)F)c1 | -1.9% | ? | -28.6% | ? | 27.0% | 20µM*
CCOCC(=O)O | 6.4% | -5.3% | -1.1% | -1.8% | nt | 8.3%
CCNc1ncc2nc(CCc3ccccc3)c(=O)n(CCOC)c2n1 | ? | 13.5% | ? | nt | 2.1% | 29.5%
Cc1nc2cnc(N3CCN(C)CC3)nc2n(Cc2cccs2)c1=O | ? | ? | -1.6% | -1.5% | 117.5% | ?
COc1ccc(N2CCN(C(=O)c3cc4c(-c5cccc(OC)c5)nn(C)c4s3)CC2)cc1 | 3.98µM* | 7.2% | -3.3% | -4.3% | 25.0% | 5.6%
SMILES | CRE-bla Fsk | TSHR ag | Caspase-7 inhib | Caspase-1 inhib | USP2a inhib | HEK293 cAMP cs
CCC1Oc2ccc(C)cc2N(CC(=O)N(Cc2ccc3c(c2)OCO3)CC2CCCO2)C1=O (stereo unspecified) | -0.7% | ? | -2.5% | -1.4% | 16.2% | 5.01µM*
CCOC(=O)c1c(C)n(OCc2ccccc2)c2ccc3nonc3c12 | 10µM* | ? | ? | nt | -3.5% | 10µM*
COc1ccccc1N(C(=O)c1snc(C(N)=O)c1N)C(C(=O)NC1CCCC1)c1ccco1 (stereo unspecified) | ? | ? | 0.1%[0.00368 µM] | ? | 21.1% | 1µM*
O=c1c(-c2ccc(Cl)cc2)nc2cnc(N3CCOCC3)nc2n1Cc1ccc(F)cc1 | 6.31µM* | 6.4% | ? | nt | 117.2% | 23.2%
COC(=O)[C@@H]1CC[C@H](C)[C@@H](c2ccc(C)cc2)N1C(=O)c1ccc(/C=N\OC[C@@H](O)[C@H]2O[C@H]3OC(C)(C)O[C@H]3[C@@H]2O)cc1 | nt | 0.5%[11.4 µM] | -1.2%[11.5 µM] | 0.4%[11.5 µM] | nt | 0.7%[11.4 µM]
O=C(NCC1CCCO1)c1cc(-c2ccco2)nc2ccccc12 (stereo unspecified) | 11.0% | 18.1% | -25.6% | -14.5% | 5.9% | 20.8%
N#CCCn1c2ccccc2c2nc3ccccc3nc21 | 3.16µM* | 7.0% | ? | nt | nt | 23.1%
CCOC(=O)CCC(NC(=O)c1ccc(NCN2C(=O)CCC2=O)cc1)C(=O)OCC (stereo unspecified) | -3.6% | 1.8% | 0.4% | -0.3% | 74.4% | -1.4%
C=CCN1CCc2c(cc(O)c(O)c2Br)[C@H](c2ccccc2)C1 | -7.4% | ? | 0.8% | -1.2% | 11.6% | ?
COc1cc(C(=O)OCC(=O)c2cc(C)n(C)c2C)cc(NC(=O)c2ccco2)c1OC | 3.16µM* | ? | -3.4% | 0.2% | 20.7% | ?
N[C@H]1[C@@H](C(=O)O)[C@H]2C=C[C@H]1C2 | -0.9%[7.6 µM] | 8.2%[11.4 µM] | 2.4%[11.5 µM] | -1.8%[11.5 µM] | nt | -1.0%[11.4 µM]
Cc1nc(SCC(=O)NCc2ccco2)c2c(C)c(C)sc2n1 | 3.16µM* | 26.6% | -0.3% | -0.9% | 7.5% | 12.8%
O=C(O)Cn1nc(-c2ccccc2)c2ccccc21 | -6.3% | 8.5% | 0.4% | -1.7% | nt | 10.7%
Cn1nc(C(=O)NCc2cccnc2)c2ccccc2c1=O | ? | 5.0% | -0.6% | -0.7% | 0.5% | -1.3%
Clc1ccc(C2=Nn3c(nnc3-c3n[nH]c4c3CCC4)SC2)cc1 | 2.51µM* | ? | -2.3% | -4.4% | 45.1% | 25.1µM*

High-throughput results deposited in PubChem by National Center for Advancing Translational Sciences (NCATS).
